Values joined by “and” are separate entries in the source; they are usually repeats but may differ in a detail not shown here. Identical values can stand only once. Records with an inconclusive call do not appear. A call without a number means that no potency is given here. Values without a mark were called inactive. Active and inactive are the calls of the source. Calls come from the whole dose curve; as a rule, active = well fitted cell-killing curve with a large enough effect in the repeat runs; inconclusive = weak or mixed curves; inactive = flat fitted curve, though single readings scatter.
Potency is the fitted concentration of half-maximal effect.

A short description of this assay: qHTS RealTime-Glo MT Cell Viability Assay in HepG2 cells - 16 hour (AID 1224885). Note: nearly all actives have a fitted effect of over 50% in size. Particulars: RealTime-Glo luminescence; series mostly up to 76.8 µM. The source says:
U.S. Tox21 Program National Center for Advancing Translational Sciences [NCATS] NIH Chemical Genomics Center [NCGC] U.S. Environmental Protection Agency [EPA] National Institutes of Environmental Health Sciences [NIEHS] National Toxicology Program [NTP] U.S. Food and Drug Administration [FDA] Tox21 Assay Overview: Measure of cell viability is critical in the cell-base assay. Analysis of cell viability is necessary for the characterization of cell responses to cytotoxic drugs and environmental stress. A RealTime-Glo MT Cell Viability Assay to monitor cell viability in real time of continues cell culture during 40 hours of compound treatment was used to screen Tox21 10K library compounds in HepG2 cells. The RealTime-Glo MT Cell Viability Assay is a nonlytic, homogeneous, bioluminescent method to measure cell viability in real time using a simple, plate-based method. The assay involves adding NanoLuc luciferase and a cell-permeant prosubstrate to cells in culture. Viable cells reduce the proprietary prosubstrate to generate a substrate for NanoLuc luciferase. This substrate diffuses from cells into the surrounding culture medium, where it is rapidly used by the NanoLuc Enzyme to produce a luminescent signal. The signal correlates with the number of viable cells, making the assay well suited for cytotoxicity studies.
Tox21 Assay Protocol Summary: The mixture of HepG2 cell suspension and reagents were dispensed at 600cells/6 ul/well in 1536-well tissue culture treated black solid bottom plates using a Multidrop dispenser. After the assay plates were incubated at a 37 C/5% CO2 incubator for 5 hours, 23 nL of compounds dissolved in DMSO, positive and negative controls was transferred to the assay plate by a pintool work station. The plates were incubated at 37 C for 40 hours. The luminescence intensity were measured at 0h, 8h, 16h, 24h, 32h and 40h time points using ViewLux plate reader during compound treatment.
In general terms: Quantitative high-throughput screening tests each substance at several concentrations.
As to `O=C1NCCN1CCN1CCC(c2cn(-c3ccc(F)cc3)c3ccc(Cl)cc23)CC1`, the Potency was 23.9 µM (active).

Take `CCC(=O)CC(C)CC` (stereo not given): the activity change, negative = cytotoxic was 0.759% [at 0.29 µM].

With `NC(=O)C(=O)N/N=C/c1ccc([N+](=O)[O-])o1`, the Potency entry is “inactive”.

In the case of `CCCCCCCC(=O)OCC`, the Potency entry is “inactive”.

In the case of `Cc1cncc(C)c1`, the Potency result is “inactive”.

For the molecule `CC1(C)C(=O)N(CO)C(=O)N1CO`, the Potency entry was “inactive”.

Regarding `COc1ccccc1C=O`, the Potency entry was “inactive”.

For the molecule `CCN=c1cc2oc3cc(NCC)c(C)cc3c(-c3ccccc3C(=O)OCC)c-2cc1C`, the Potency was 43.5 µM (active) and 24.5 µM (active).

Regarding `COc1cccc(CCc2ccccc2OCC(CN(C)C)OC(=O)CCC(=O)O)c1` (stereo not given), the Potency result is “inactive”.

Consider `CCCCCCC(C)OC(=O)COc1nc(F)c(Cl)c(N)c1Cl` (stereo not given), for which the Potency entry was “inactive”.

As for `NCCCC(O)(P(=O)(O)O)P(=O)(O)O`, the Potency entry is “inactive”.

Regarding `CCCCN(C)C`, the Potency entry is “inactive”.

As to `O=C(Oc1ccccc1)c1cccc(C(=O)Oc2ccccc2)c1`, the Potency result was “inactive”.

On to `C=CC(=C)CCC=C(C)C`, for which the Potency result was “inactive”.

As to `Cc1c(C(=O)O)cccc1[N+](=O)[O-]`, the Potency result was “inactive”.

Turning to `CC(COC(=O)c1ccccc1)OC(=O)c1ccccc1` (stereo not given), the Potency result is “inactive”.

With `CCN(CC)CCOc1ccc(C(O)(Cc2ccc(Cl)cc2)c2ccc(C)cc2)cc1` (stereo not given), the Potency is 23.9 µM (active).

Consider `CCCCCCCCCCCCOC(=O)c1cc(O)c(O)c(O)c1`, for which the Potency was 48.8 µM (active) and 49 µM (active).

Regarding `CCCCCCCCC(C)=O`, the Potency entry is “inactive”.

`CCO[Si](C)(C)OCC`: the Potency result was “inactive”.

Turning to `SCCCCCCCCS`, the Potency entry is “inactive”.

As for `ClC/C=C\CCl`, the Potency result was “inactive”.

As for `CCOB(OCC)OCC`, the Potency result is “inactive”.

`COC(=O)CC(C)CCC=C(C)C` (stereo not given): the Potency entry was “inactive”.

`CCO[Si](CCCSSSSCCC[Si](OCC)(OCC)OCC)(OCC)OCC`: the Potency entry is “inactive”.

`Cc1cc(=O)[nH]c(=O)[nH]1`: the Potency result was “inactive”.

As to `C=CC(C)(CCC=C(C)C)OC(=O)/C=C/c1ccccc1` (stereo not given), the Potency entry is “inactive”.

Consider `Clc1ccc(C(c2ccccc2Cl)C(Cl)Cl)cc1` (stereo not given), for which the Potency entry was “inactive”.

Regarding `CC1(C)C(=O)N(Br)C(=O)N1Br`, the Potency result was “inactive”.

As to `Cc1c(-c2ccc(O)cc2)n(Cc2ccc(OCCN3CCCCCC3)cc2)c2ccc(O)cc12`, the Potency is 23.9 µM (active).

Take `CCCCCCCC/C=C\CCCCCCCC(=O)NCc1ccc(O)c(OC)c1`: the Potency entry is “inactive”.

For the molecule `Oc1ccc(-c2ccc(O)cc2)cc1`, the Potency entry is “inactive”.

Regarding `CC(C)=CCCC(C)CCOC(=O)C(C)C` (stereo not given), the Potency result was “inactive”.

As for `O=S(O)O`, the activity change, negative = cytotoxic was 2.97% [at 15.8 µM].

On to `OCCN1CN(CCO)CN(CCO)C1`, for which the Potency entry is “inactive”.

`O=C(c1ccccc1)c1cc(Cl)ccc1O`: the Potency result was “inactive”.

Turning to `Cc1cccc(Br)c1`, the Potency entry is “inactive”.

On to `COCC(=O)O[C@]1(CCN(C)CCCc2nc3ccccc3[nH]2)CCc2cc(F)ccc2[C@@H]1C(C)C`, for which the Potency was 19 µM (active).

For the molecule `CCCCOCC`, the Potency result was “inactive”.

Regarding `CC1CCCCN1CCCOC(=O)c1ccc(OC2CCCCC2)cc1` (stereo not given), the Potency result is “inactive”.

Source of the values: PubChem BioAssay (Tox21).
